Measurements reported in ChEMBL document CHEMBL4513216, “Probing the Open Global Health Chemical Diversity Library for Multistage-Active Starting Points for Next-Generation Antimalarials” (ACS Infect Dis, 2020).
The whole screen tested about 69,000 compounds, of which about 8,600 (12%) showed an effect of 50% or more. The sample holds strong results, similar compounds and a random draw of the others, so the mix is not that of the screen.

System: Plasmodium berghei
Experiment: Screen against P. berghei liver stage (PbLuc), transformed with Luciferase, at 10uM
Type: functional, HepG2
Conditions: tested at 10 uM

SMILES	INHIBITION [%]
O=C(CCNCc1cc(O)c2cc(F)ccc2n1)N1CCCC1	30.4
CCn1ccnc1CN1CCCN(C(=O)c2ccnn2C)CC1	16.45
Cc1nc(N(C)C)nc(NCCc2cnccn2)c1C	27.4
Cc1cc(C)c(CNC(=O)C(C)Oc2ccccc2C#N)c(=O)[nH]1 (stereo not given)	37.9
CCc1cnc(C)nc1N(C)CCCc1cnn(C)c1	8.31
COCC(=O)N1CCCC(c2csc(NC(C)=O)n2)C1 (stereo not given)	-55
COc1cc2nc(NCCNS(C)(=O)=O)cc(C)c2cc1OC	50.3
c1ccc(C2CCCN(c3ncnc4c3CCNC4)CC2)cc1 (stereo not given)	83.9
COCCc1noc(CN2CCN(c3ccc(OC)cc3)C(=O)C2C)n1 (stereo not given)	3.3
CCNC(=O)c1ccc(CNCc2c(C)nn(C)c2N(C)C)cc1	58.8
Cc1nc(CCNC2CCN(Cc3ccccc3)C2)sc1C (stereo not given)	40.5
Cc1ccc(NC2COC3(CCN(Cc4ccn(C)n4)CC3)C2)nn1 (stereo not given)	-4.99
Cc1n[nH]cc1C(=O)N1CCCC(n2nnc3cc(F)ccc32)C1 (stereo not given)	21
O=C(c1ccc(F)c(F)c1)N1CCC(Cn2cc(CO)nn2)CC1	33.4
CC(C)NC(=O)c1nnc2ccc(N3CCOCC3)cc2n1	-3.11
CCN(C)C1COC2(CCN(C(=O)c3ccc(Cl)cc3)CC2)C1 (stereo not given)	70.3
CCC1CCCN(C(=O)NCc2cccnc2-n2cccn2)C1 (stereo not given)	33.8
Cc1cnc(C2(C)CCN(Cc3csc(C)n3)CC2)s1	6.32
CCc1cc(NC2CCS(=O)(=O)CC2)nc(N2CCCCC2)n1	23.3
CCc1nccn1-c1nccnc1C1CCCN(C(=O)COC)C1 (stereo not given)	48.4
Cc1cc(N(C)C)nc(N2CCn3c(nnc3C(C)C)C2)n1	52.2
CCCn1ncc(CN2C[C@@H]3CCCN3C[C@@H]2Cc2ccccc2)c1C	29.3
O=C([C@H]1CN(Cc2ccccc2F)C[C@H]2OCC[C@@H]12)N1CCCO1	61.9
O=C(NCC1(N2CCOCC2)CCSC1)Nc1ccccn1 (stereo not given)	18.6
COCC1c2c(cnn2C)CCN1C(=O)c1cccn1C (stereo not given)	46.6
Cc1cc(C2CCCN(S(=O)(=O)N(C)C)C2)ccn1 (stereo not given)	-20.6
Cc1csc(C2(NC(=O)NCCN3CCOCC3)CCCC2)n1	64.5
O=C1[C@H]2CN(Cc3ccncc3)C[C@H]2CN1c1ccsc1	15.9

SMILES	INHIBITION [%]
CCc1noc(C(C)N2CCc3c(ncn3C3CC3)C2)n1 (stereo not given)	-1.04
Cc1cccc(NS(=O)(=O)c2cnn(C)c2)c1C#N	18.9
CC(C)[C@H](NS(C)(=O)=O)C(=O)NCc1cc(-c2ccccc2)nn1C	20.4
O=C(C1CCOc2ccccc2C1)N1Cc2cnn(CCO)c2C1 (stereo not given)	27.6
O=C(O)c1ccnc(SCC(F)(F)F)c1	57
CCN(C)c1ncnc2c1CCN(C(=O)N1CCCC1)CC2	-21.3
N#CCCN(CCN1CCOCC1)Cc1ccc(F)c(Br)c1	20.4
CCN(CCn1cccn1)Cc1nc(-c2ccc(F)cc2)oc1C	62.4
CC(NC(=O)NCCCc1n[nH]c(N)c1C#N)c1ccc(F)cc1 (stereo not given)	-25.8
Cn1cc(C2CC(=O)NC23CCN(C(=O)C2CC=CC2)CC3)cn1 (stereo not given)	-61.6
Cc1cccc(CN2CCCn3c(nnc3Cn3cccn3)C2)n1	-23
Cc1nc2ccccc2n1CCNCc1cccc(O)c1	-57.5
CN1CCC(C(=O)NCCC2CN(c3cnn(C)c(=O)c3)CCO2)CC1 (stereo not given)	23.6
CN(Cc1ncnn1C)C(=O)Nc1ccc(OC(F)F)cc1	21.2
COc1ccc(CN2C[C@@H]3C[C@H](C(=O)Nc4cccnc4)[C@H](C2)O3)cc1	28.7
COCCN1CCCn2c(nc(CNC(=O)COC)cc2=O)C1	31.2
CC(C)c1nnc2n1CCN(Cc1ccc3c(c1)OCCO3)C2	-41.4
CC(C)SCc1cccc(NC(=O)NC(C)c2nc[nH]n2)c1 (stereo not given)	5.33
Cn1cnc2c1C(COCC1CCOCC1)CN(C(=O)c1ccco1)C2 (stereo not given)	64.9
CCCc1n[nH]c(C2CN(C(=O)c3cccc4cn[nH]c34)CCO2)n1 (stereo not given)	-11.9
O=C(c1ccncn1)N1CCC[C@]2(C[C@@H](OCc3ccccn3)CO2)C1	43.9
CC(C)c1nccc(CN(C)Cc2cccc(-n3cccn3)c2)n1	6.9
Cc1oncc1C(=O)NCc1cc(=O)n2c(n1)CN(C)CCC2	16.5
CC(=O)Nc1ccc(-c2ccccc2NC(=O)CN)cc1	-17.7
COCCOCC(=O)N1CCC2(CCCN(C3CCOCC3)C2=O)C1 (stereo not given)	-7.7
Cc1cccc(CNC(Cc2ccsc2)c2nccs2)n1 (stereo not given)	-24.4
O=C(Nc1ccccc1)c1ccc2c(c1)C1(CCCCC1)CN2	90.1
